Results published in the supplement of paper PMC11006884.
Targets with a hit are over-represented here; the source holds about 6,500 in all. About 2% of all pairs of compound and target were hits. Unmarked numbers belong to inactive results.

What follows are targets tested with COC(=O)C#Cc1ccccc1 [methyl 3-phenylpropiolate] (assay: log2 ratio of iodoacetamide-alkyne labeling of the cysteine site, DMSO over compound (competition); higher = stronger covalent engagement of the cysteine by the compound, active = 1 or more). Conditions: 500 µM; treatment time 1 h; system: HEK293T cell lysate.
Summary of the method: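 Three replicates, each with duplicate channels, were prepared from HEK293T lysate (2 mg/mL) treated with vehicle or electrophile at 500 µM for 1 h at ambient temperature. Iodoacetamide alkyne was then applied for 1 h, and samples were clicked to sCIP-TMT reagents, pooled, trypsin-digested overnight at 37 °C, enriched on streptavidin, acid-eluted and analysed on Orbitrap Eclipse LC-MS/MS with FAIMS, with FragPipe quantification. The log2 competition ratio per cysteine is the mean control-channel divided by the mean compound-channel reporter intensity. Cysteines quantified in only one replicate were left out.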

Sequence of UniProt Q6IBW4 (Q6IBW4 whole entry, looked up): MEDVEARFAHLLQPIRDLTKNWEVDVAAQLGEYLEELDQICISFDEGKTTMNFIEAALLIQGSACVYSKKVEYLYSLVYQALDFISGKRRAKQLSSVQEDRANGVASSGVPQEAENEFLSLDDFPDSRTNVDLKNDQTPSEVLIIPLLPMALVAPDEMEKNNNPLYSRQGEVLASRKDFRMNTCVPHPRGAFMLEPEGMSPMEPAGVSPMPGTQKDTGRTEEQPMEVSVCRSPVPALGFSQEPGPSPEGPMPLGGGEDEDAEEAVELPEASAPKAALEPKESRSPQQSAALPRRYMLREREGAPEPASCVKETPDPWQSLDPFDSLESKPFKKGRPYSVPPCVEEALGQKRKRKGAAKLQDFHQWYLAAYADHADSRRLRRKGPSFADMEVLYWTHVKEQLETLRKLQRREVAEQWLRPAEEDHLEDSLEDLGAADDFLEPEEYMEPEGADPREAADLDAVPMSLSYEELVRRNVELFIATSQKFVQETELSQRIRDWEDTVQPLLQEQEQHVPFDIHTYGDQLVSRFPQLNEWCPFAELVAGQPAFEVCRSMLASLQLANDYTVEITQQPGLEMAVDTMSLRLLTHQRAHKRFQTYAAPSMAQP
Sequence of UniProt Q92620 (Q92620 whole entry, looked up): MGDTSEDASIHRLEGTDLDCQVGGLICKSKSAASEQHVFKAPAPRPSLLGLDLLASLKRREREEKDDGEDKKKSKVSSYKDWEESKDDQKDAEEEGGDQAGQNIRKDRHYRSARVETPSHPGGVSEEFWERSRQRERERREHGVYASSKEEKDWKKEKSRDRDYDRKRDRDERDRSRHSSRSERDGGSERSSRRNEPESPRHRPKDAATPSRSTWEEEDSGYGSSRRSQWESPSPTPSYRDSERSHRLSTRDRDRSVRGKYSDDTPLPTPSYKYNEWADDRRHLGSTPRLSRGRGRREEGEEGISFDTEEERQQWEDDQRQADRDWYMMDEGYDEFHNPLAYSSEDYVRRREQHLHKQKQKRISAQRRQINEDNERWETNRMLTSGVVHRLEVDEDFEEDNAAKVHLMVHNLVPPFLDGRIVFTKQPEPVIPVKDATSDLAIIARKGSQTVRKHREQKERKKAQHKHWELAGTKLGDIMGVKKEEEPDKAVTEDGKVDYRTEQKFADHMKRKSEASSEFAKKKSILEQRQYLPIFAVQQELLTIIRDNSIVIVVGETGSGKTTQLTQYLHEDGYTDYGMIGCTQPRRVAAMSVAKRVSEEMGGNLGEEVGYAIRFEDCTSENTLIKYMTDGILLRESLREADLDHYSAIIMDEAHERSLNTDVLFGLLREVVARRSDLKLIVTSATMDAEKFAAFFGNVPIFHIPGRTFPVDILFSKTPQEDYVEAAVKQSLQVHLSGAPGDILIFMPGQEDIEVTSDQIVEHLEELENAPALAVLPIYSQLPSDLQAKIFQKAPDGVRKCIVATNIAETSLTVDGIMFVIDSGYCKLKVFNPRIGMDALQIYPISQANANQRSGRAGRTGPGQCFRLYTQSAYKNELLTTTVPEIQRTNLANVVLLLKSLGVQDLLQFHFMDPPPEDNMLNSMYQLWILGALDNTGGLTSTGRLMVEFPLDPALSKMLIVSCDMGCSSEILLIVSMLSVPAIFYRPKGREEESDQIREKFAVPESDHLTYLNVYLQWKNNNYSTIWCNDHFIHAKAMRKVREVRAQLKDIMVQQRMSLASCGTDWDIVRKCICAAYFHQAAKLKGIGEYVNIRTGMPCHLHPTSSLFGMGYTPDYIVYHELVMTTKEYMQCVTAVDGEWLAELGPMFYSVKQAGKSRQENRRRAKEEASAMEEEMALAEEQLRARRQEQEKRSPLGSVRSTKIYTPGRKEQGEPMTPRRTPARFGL
Sequence of UniProt Q8IY17 (Q8IY17 whole entry, looked up): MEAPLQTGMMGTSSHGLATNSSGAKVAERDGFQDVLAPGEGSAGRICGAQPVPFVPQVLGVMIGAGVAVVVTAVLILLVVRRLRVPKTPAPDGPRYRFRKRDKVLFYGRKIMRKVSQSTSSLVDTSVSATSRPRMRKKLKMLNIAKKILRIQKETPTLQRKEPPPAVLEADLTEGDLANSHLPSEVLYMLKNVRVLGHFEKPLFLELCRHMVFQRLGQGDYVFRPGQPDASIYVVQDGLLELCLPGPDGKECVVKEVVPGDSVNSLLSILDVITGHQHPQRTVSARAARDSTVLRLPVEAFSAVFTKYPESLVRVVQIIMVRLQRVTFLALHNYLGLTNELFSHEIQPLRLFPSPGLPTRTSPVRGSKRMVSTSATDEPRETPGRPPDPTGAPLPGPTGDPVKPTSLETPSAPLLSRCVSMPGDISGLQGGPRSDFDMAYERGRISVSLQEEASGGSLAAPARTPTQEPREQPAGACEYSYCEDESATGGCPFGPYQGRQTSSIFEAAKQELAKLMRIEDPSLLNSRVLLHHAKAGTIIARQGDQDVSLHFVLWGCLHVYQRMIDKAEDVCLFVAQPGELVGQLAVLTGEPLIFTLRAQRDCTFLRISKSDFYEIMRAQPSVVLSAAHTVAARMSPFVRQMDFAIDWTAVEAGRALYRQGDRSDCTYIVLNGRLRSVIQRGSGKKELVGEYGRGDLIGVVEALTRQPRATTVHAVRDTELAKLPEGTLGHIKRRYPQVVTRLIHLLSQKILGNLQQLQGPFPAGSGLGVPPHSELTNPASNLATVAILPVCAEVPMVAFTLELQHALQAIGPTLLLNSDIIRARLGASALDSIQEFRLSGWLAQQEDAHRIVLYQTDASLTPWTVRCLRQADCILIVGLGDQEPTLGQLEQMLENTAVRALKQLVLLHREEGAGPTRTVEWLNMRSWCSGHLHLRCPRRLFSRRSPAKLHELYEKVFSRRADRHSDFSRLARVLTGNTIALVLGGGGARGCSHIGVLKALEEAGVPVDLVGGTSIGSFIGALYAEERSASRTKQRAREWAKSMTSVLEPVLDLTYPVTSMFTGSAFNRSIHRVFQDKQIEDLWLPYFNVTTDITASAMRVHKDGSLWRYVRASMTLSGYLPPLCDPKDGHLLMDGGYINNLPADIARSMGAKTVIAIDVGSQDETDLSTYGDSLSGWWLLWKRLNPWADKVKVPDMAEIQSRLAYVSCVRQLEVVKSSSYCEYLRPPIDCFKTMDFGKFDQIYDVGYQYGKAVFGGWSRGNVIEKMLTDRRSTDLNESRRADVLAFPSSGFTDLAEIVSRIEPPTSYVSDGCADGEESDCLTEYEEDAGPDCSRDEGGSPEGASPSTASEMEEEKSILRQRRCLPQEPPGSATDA
Sequence of UniProt Q86VP6 (Q86VP6 whole entry, looked up): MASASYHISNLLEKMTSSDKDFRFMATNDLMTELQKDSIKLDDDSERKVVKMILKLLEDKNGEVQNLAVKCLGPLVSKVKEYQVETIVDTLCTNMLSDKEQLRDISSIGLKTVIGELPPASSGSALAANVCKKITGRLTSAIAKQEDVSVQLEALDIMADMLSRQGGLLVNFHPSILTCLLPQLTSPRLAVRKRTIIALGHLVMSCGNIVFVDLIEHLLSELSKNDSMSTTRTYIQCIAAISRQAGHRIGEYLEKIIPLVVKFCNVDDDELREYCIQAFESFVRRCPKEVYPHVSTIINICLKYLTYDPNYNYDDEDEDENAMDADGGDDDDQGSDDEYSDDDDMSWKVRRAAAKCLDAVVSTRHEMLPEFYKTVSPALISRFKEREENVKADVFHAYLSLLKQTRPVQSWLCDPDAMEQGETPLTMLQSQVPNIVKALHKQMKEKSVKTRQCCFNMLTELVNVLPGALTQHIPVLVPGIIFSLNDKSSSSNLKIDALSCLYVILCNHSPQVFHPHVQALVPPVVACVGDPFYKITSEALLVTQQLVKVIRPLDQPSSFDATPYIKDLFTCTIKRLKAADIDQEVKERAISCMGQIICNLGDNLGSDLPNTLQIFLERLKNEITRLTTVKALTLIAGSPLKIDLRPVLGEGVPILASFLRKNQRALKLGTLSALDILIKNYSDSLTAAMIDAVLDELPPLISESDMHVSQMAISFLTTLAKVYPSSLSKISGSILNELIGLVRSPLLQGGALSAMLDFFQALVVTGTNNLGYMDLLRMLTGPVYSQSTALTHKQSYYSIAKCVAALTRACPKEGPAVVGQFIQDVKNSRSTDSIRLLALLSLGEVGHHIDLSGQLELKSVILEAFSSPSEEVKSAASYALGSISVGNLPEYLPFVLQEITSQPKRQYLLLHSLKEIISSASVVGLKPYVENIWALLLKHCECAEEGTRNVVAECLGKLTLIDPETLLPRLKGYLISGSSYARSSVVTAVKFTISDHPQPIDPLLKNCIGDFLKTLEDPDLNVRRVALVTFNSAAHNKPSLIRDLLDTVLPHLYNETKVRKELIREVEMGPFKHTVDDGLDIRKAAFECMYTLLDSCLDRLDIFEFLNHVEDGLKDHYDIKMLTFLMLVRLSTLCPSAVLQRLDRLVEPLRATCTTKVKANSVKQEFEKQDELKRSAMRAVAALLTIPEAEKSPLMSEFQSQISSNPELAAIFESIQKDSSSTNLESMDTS
Sequence of UniProt Q96H20 (Q96H20 whole entry): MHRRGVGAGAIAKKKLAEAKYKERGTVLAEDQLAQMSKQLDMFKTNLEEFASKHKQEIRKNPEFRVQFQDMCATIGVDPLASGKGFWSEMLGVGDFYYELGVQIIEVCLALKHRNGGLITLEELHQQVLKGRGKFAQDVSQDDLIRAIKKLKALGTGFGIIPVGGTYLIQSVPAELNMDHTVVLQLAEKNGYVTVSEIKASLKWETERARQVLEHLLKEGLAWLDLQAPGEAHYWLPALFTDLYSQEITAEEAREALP
Sequence of UniProt Q96AB3 (Q96AB3 whole entry): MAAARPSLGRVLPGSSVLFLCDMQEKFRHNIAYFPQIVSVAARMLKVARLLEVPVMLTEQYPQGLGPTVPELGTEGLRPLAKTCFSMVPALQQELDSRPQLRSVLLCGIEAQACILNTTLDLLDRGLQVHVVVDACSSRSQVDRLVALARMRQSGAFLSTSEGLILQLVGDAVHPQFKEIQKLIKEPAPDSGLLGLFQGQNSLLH

Target	log2 ratio of iodoacetamide-alkyne labeling
UniProt Q86Y56_C173	0.779
UniProt Q8WZA9_C504	0.0403
UniProt Q7Z5K2_C94	0.262
PNPLA6 C409 (UniProt Q8IY17)	0.4
MYBBP1A C942 (UniProt Q9BQG0)	0.523
UniProt Q96GD4_C234	0.62
EP400 C162 (UniProt Q96L91)	0.339
RNF25 C360 (UniProt Q96BH1)	1.07 (active)
CCT7 C29 (UniProt Q99832)	1.51 (active)
ACO2 C448 (UniProt Q99798)	1.71 (active)
CAND1 C1153 (UniProt Q86VP6)	0.443
RPL36AL C72 (UniProt Q969Q0)	0.0561
RDH13 C30 (UniProt Q8NBN7)	0.116
GIGYF2 C289 (UniProt Q6Y7W6)	-0.00206
UniProt Q8IX01_C183	0.451
UniProt Q5VSL9_C418	1.22 (active)
CCT7 C310 (UniProt Q99832)	0.193

Target	log2 ratio of iodoacetamide-alkyne labeling
NIPBL C1795 (UniProt Q6KC79)	-0.189
NAT14 C108 (UniProt Q8WUY8)	1.05 (active)
FLAD1 C496 (UniProt Q8NFF5)	1.06 (active)
PARG C963 (UniProt Q86W56)	0.0715
WDFY2 C290 (UniProt Q96P53)	-0.231
ISOC2 C84 (UniProt Q96AB3)	0.179
DHX38 C20 (UniProt Q92620)	1.36 (active)
UniProt Q8N1I0_C1723	1.34 (active)
PTCD3 C642 (UniProt Q96EY7)	0.535
UniProt Q7RTV0_C61	0.11
NCAPH2 C342 (UniProt Q6IBW4)	1.07 (active)
ZFYVE16 C895 (UniProt Q7Z3T8)	0.597
UniProt Q86YR5_C515	1.7 (active)
UniProt Q8N1G2_C794	0.107
UniProt Q9BSH4_C256	-0.207
SNF8 C72 (UniProt Q96H20)	0.2
DPF1 C149 (UniProt Q92782)	0.289
